High-throughput results as filed in PubChem BioAssay.
ATXN2 expr inh: ATXN2 expression inhibition | HEK-293 ATXN2-luciferase reporter, luminescence, 24 h | Potency, µM (titrated, usually from 57 µM), most hits filed as inhibitors | 0.72% of 360,000 active | AID 1745845; further: nearly all actives have a fitted effect of over 55% in size
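ATXN2-luciferase reporter cells (luciferase flanked by upstream and downstream ATXN2 gene portions) were treated 24 h at 37 °C with compounds at up to 57 uM. SteadyGlo luminescence gave expression; GF-AFC fluorescence gave viability.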
HT1080NT lethal: kills 2HG-producing HT-1080-NT fibrosarcoma cells; Potency, µM (titrated, usually from 46.1 µM), most hits filed as cytotoxic; HT-1080-NT fibrosarcoma viability, CellTiter-Glo ATP luminescence, 48 h; 1.6% of 360,000 active;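 further: NT is the 2HG producing partner of a matched IDH1 knockdown line; nearly all actives have a fitted effect of over 55% in size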
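Read-out is CellTiter-Glo luminescence after 10 minutes at room temperature, following 48 hours' compound treatment of HT-1080-NT cells (750 cells/well, RPMI, 5% FBS, 37 degrees C).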
HT1080 IDH1KD tx: kills HT-1080 cells with IDH1 knockdown; HT-1080 IDH1 knockdown viability, ATP luminescence, 48 h; Potency, µM (top dose mostly 46.1 µM), usual class: cytotoxic; 2% of 360,000 active
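Luminescent ATP read-out (CellTiter-Glo, 10 min at room temperature) after 48 h compound exposure at 37 °C gave viability of IDH1-knockdown HT-1080 cells. Activity was normalised to DMSO and cell-free wells, then fitted as concentration-response curves.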
HepG2 viability: counter-screen for TGF-b inhibitors: cytotoxicity in HepG2 cells | Potency, µM (top dose mostly 46.1 µM), most hits filed as cytotoxic | 0.76% of 410,000 active | HepG2 CAGA-GFP viability, ATP luminescence, 18 h
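CellTiter-Glo luminescence gave cytotoxicity after 18 hours at 37 degrees C. The cells were HepG2 CAGA-GFP in 1% FBS DMEM, stimulated with 500 pg/mL TGF-beta after compound addition. %Activity was normalised to no-cell wells (complete cell-killing) and DMSO (no toxicity), and curves were fitted and classified.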
TGFb inhibitor: blocks TGF-b signaling. HepG2 CAGA-GFP TGF-b/SMAD3 reporter, GFP fluorescence, 18 h; TGF-beta stimulated, 500 pg/mL final. 1.2% of 410,000 active. Potency, µM (top dose mostly 46.1 µM), hits mostly inhibitors. AID 588855; further: nearly all actives have a fitted effect of over 65% in size
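Using HEPG2 CAGA-GFP reporter cells at 1000 cells/well, we pinned test compounds, stimulated with recombinant TGF-beta (500 pg/mL final) and measured total well GFP after 18 h.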
S2 tox: viability counter-screen for ATXN expression inhibitors. S2 cells (HEK-293 line with an ATXN2-luciferase reporter) viability, CellTiter-Fluor protease fluorescence, 24 h. AID 651635. Potency, µM (doses to about 56.7 µM), usual class: cytotoxic. 0.49% of 400,000 active; further: nearly all actives have a fitted effect of over 40% in size
A number is an active result; - = inactive; ? = inconclusive; . = no result given; [ ] = another dose, or the depositor's remark. Hits are enriched below; roughly 3.9% of the tested compounds scored in any of these assays. The call rests on the fitted dose curve; in most records, active means well fitted curve in the direction sought with a large enough effect; inconclusive means small, poorly fitted or top-dose-only effect, or another doubt; inactive means no such curve, though single readings can be large; an effect the other way counts as inactive or inconclusive.

SMILES | ATXN2 expr inh | HT1080NT lethal | HT1080 IDH1KD tx | HepG2 viability | TGFb inhibitor | S2 tox
COc1ccc2c(c1)c1c(c(=O)n(-c3ccccc3C)c(=O)n1CC(=O)Nc1c(C)cccc1C)n2C | - | . | . | - | - | -
Cn1cc([N+](=O)[O-])c(C(=O)Nc2ccn(Cc3c(F)c(F)cc(F)c3F)n2)n1 | - | 7.1µM | 6.3µM | - | ? | -
COc1ccc(-n2cc(C(=O)NC(C)c3ccccc3)c3ccccc3c2=O)cc1 (stereo not given) | . | . | . | - | ? | .
CCOc1ccc(S(=O)(=O)N2CCC(N3CCN(Cc4ccc(C)cc4)C(=O)C3=O)CC2)cc1 | - | . | . | - | - | -
CSc1nc(SCC(=O)NCc2ccco2)c2c3c(sc2n1)COC(C)(C)C3 | - | 7.9µM | 7.1µM | - | - | -
CCC1=NN(C(=O)C(=O)NCCc2ccccc2)C(O)(C(F)(F)F)C1 (stereo not given) | - | ? | 18µM | - | - | -
Cc1cc(C(C)Nc2ccccc2)c2nc(N3CCOCC3)cc(=O)n2c1 (stereo not given) | - | . | . | . | . | .
Cc1ccc(NC(=O)COc2ccc(/C=C3/SC(=Nc4ccccc4)N(Cc4cccnc4)C3=O)cc2)cc1 | 14µM | - | - | - | - | ?
C[C@H](NC(=O)OC(C)(C)C)c1nnc(SCc2c(F)cccc2Cl)o1 | - | . | . | - | - | -
CCC1C/C(=C\c2cc(OC)c(OC)cc2OC)C(=O)/C(=C/c2cc(OC)c(OC)cc2OC)C1 (stereo not given) | ? | 13µM | 21µM | 8.9µM | ? | ?
Nc1ncnc2nn(C3OC(CO)C(O)C3O)nc12 (stereo not given) | . | ? | 13µM | - | ? | ?
COc1cccc(Cn2c(-c3nonc3NC(C)=O)nc3ccccc32)c1 | . | . | . | - | - | .
Cc1cc(NC(=O)c2cncc(Br)c2)ccc1NC(=O)c1cc2ccccc2o1 | ? | - | - | - | - | 16µM
O=c1ccn([C@@H]2O[C@H](CO)[C@H](O)[C@@H]2F)c(=O)[nH]1 | - | . | . | . | . | .
O=C(O)c1cc([N+](=O)[O-])c(Sc2nc3ccccc3[nH]2)c([N+](=O)[O-])c1 | . | - | - | - | - | ?
Nc1c(C(=O)c2ccc(Cl)cc2)sc2c1c(=O)[nH]c(=O)n2-c1ccccc1 | - | - | - | - | - | -
CCN(CC)CCn1nc2c3c(cccc3c1=O)-c1ccccc1-2 | 10µM | 14.6µM | 20.6µM | - | ? | ?
CCCCC1C(=O)NN(c2ccccc2)C1=O (stereo not given) | - | 1.84µM | 4.61µM | - | - | -
COC(=O)C=CC(=O)OC | - | . | . | . | . | .
CCOC(=O)c1cccc(NS(=O)(=O)c2cc(-c3cnc(C4CC4)o3)ccc2C)c1 | - | . | . | - | 17.8µM | ?
Cc1onc(-c2c(Cl)cccc2Cl)c1C(=O)Cl | - | . | . | . | . | -
Cc1c(N/N=C(\C#N)C(=O)c2ccc(Cl)cc2)c(=O)n(-c2ccccc2)n1C | 7.9µM | ? | 2.6µM | - | ? | ?
CCOC1=C2CN(S(=O)(=O)c3ccc(C)cc3)[C@H](c3cccc4ccccc34)C[C@H]2C(C#N)(C#N)C(C#N)(C#N)C1 | 14.1µM | ? | ? | - | ? | .
C/C(=N/NC(=O)c1ccncc1)C(=O)O | - | . | . | . | . | -
CCOC(=O)C1=C(C)N=c2sc(=Cc3cc(Cl)c(OCC(=O)O)c(Cl)c3)c(=O)n2C1c1cccc(OC)c1 (stereo not given) | - | 25.9µM | 20.6µM | - | - | -
SMILES | ATXN2 expr inh | HT1080NT lethal | HT1080 IDH1KD tx | HepG2 viability | TGFb inhibitor | S2 tox
O=C(Nc1cccc(S(=O)(=O)NC2=NCCCCC2)c1)c1cc(-c2ccccc2Cl)nc2ccccc12 | - | - | - | - | - | ?
Cc1cccc(C)c1NC(=S)NC(=O)CCc1ccccc1 | - | 10µM | 11µM | - | - | -
COc1ccc(-c2cc(NC=O)c3ncc(-c4cccc(C(F)(F)F)c4)n3c2)c(OC)c1 | - | ? | 13µM | - | - | -
O=S1(=O)c2ccc(Br)cc2N2CC[C@H](C2)N1Cc1ccc(Cl)cc1 | - | ? | 7.31µM | - | - | -
CC(=O)c1cccc(NC(=O)c2nc3ccccc3n(C)c2=O)c1 | - | . | . | - | - | -
COc1cc(-c2coc3c(C(=O)NCc4cccc(Cl)c4)cccc23)ccc1O | ? | ? | 23µM | - | ? | ?
COc1ccc2c(C#CCCO)c(-c3ccc(S(C)(=O)=O)cc3)sc2c1 | - | ? | ? | - | - | -
Cc1ccc(NC(=O)CN(C)C(=O)Cc2ccc(Cl)c(Cl)c2)cc1 | - | - | ? | - | - | -
COc1ccc(-c2nc(N3CCOCC3)nc3n[nH]c(N)c23)cc1 | - | ? | ? | - | 11.2µM | -
Cc1cc2nc(-c3cccc(NC(=O)COc4ccc(Cl)c(C)c4)c3)oc2cc1C | - | . | . | - | - | ?
O=C(NCc1cccnc1)/C(=C\c1ccc(-c2cccc(Cl)c2)o1)S(=O)(=O)c1ccccc1 | 25µM | - | ? | - | 16µM | .
COc1cccc2c1C(=N)c1c(O)c3c(c(O)c1C2=O)CC(O)(C(C)=O)CC3OC1CC(N)C(O)C(C)O1 (stereo not given) | 1.2µM | 21µM | 21µM | - | 7.1µM | ?
CSc1nnc(CNS(=O)(=O)c2ccc(F)cc2F)n1-c1ccccc1C | . | . | . | . | . | -
COc1ccc(S(=O)(=O)N(Cc2ccccc2)Cc2nc3ccccc3c(=O)[nH]2)cc1 | - | - | -[9.24 µM] | - | - | -
CSc1ccc(CCNc2ncnc3onc(C)c23)cc1 | ? | . | . | - | - | -
N#CC1=C2SCN(C3CCCCC3)CN2C(=O)CC1c1c(F)cccc1Cl (stereo not given) | - | . | . | - | - | -
